Out of some 68,000 compounds screened, about 2,700 (4%) showed an effect of 50% or more. Only a selection was taken, and strong results are over-represented in it overall.

This assay relates to Plasmodium berghei. Nature of the assay: Screen against P. berghei liver stage (PbLuc), transformed with Luciferase, at 2uM. The assay is classed as functional, HepG2. The conditions noted are these: tested at 2 uM.
For the compound `C=C(C)COc1cccc(CN(C)C(C)c2nccs2)c1` (stereo not drawn), the INHIBITION is -10.78%. Regarding `Cc1nn(C)c(C)c1C1CCCN1c1ncnc2[nH]ccc12` (stereo not drawn), the INHIBITION is -41.8%. For the compound `Cc1noc(CNC2CCCN(Cc3noc(C4CC4)n3)C2)n1` (stereo not drawn), the INHIBITION was determined as 10.53%. For `CN(Cc1ccco1)[C@@H]1CN(Cc2ccc(F)cc2)[C@@H]2CCCO[C@H]12`, the INHIBITION is reported as -12.36%.

Consider `Cc1cc(C)n(CC2CCCN2C(=O)c2cccnc2N(C)C)n1` (stereo not drawn), for which the INHIBITION stood at 56.02%. In the case of `COCCCNC(=O)CN(C)C(=O)c1cc(C)ccc1N(C)C(C)C`, the INHIBITION is listed as -61.5%. As for `Cc1noc(C(C)C)c1C(=O)NCCN1CCOCC1`, the INHIBITION is on record as 32.63%. Regarding `CC(O)CNC(=O)CCc1nc2ncccc2[nH]1` (stereo not drawn), the INHIBITION is 17.33%. In the case of `COc1ccc(-c2ccc(C(=O)NS(C)(=O)=O)c(F)c2)c(F)c1`, the INHIBITION is given as -27.53%. On to `CCN1CCO[C@@H]2CN(C(=O)NCc3ccccc3)CC[C@@H]2C1`, for which the INHIBITION is reported as 0.15%. For `Cc1nc(CN2CCCN(C(=O)c3c(C)noc3C)CC2)cs1`, the INHIBITION came out at 3.38%.

As to `O=C(Nc1cnn(COc2ccc(F)cc2Cl)c1)C1CC1`, the INHIBITION is reported as 25.24%. As for `Cc1nc(NC(=O)c2c3c(nn2C2CCS(=O)(=O)C2)CCC3)sc1C` (stereo not drawn), the figure is 20.76%; as for `c1ccc(-c2noc(CN3CCOC(Cn4cccn4)C3)n2)nc1` (stereo not drawn), 23.71%; as for `CCn1c(C)nnc1CN(C)C1CCN(Cc2c(C)noc2C)C1` (stereo not drawn), 4.72%.

For `CC(O)CN1CCC(CN(C)Cc2ccc(C#N)cc2)CC1` (stereo not drawn), the INHIBITION was determined as -3.99%. For `CCC1CN(C)c2ccccc2CN1C(=O)c1c[nH]c(=O)cc1C` (stereo not drawn), the INHIBITION is recorded as 42.8%. Turning to `Cc1cccc(C(=O)N2CC(Cc3nccc4ccn(C)c34)C2)n1`, the INHIBITION is -25.33%. In the case of `COCCN1CCc2ncnc(-c3ccccc3)c2CC1`, the INHIBITION is reported as 39.44%.

Turning to `CCNC(=O)[C@@H]1C[C@H](N)CN1C(=O)c1c[nH]c2ccccc12`, the INHIBITION turned out to be 22.16%. Take `Clc1cncc(NCc2cccc(COC3CCOCC3)c2)n1`: the INHIBITION is on record as -0.39%. On to `COc1ccc(OCc2cc(C(=O)N3CCC(O)CC3)n[nH]2)c(Cl)c1`, for which the INHIBITION was 8.57%.

As to `Cc1ccccc1CS(=O)(=O)CC(=O)N(C)Cc1ccccc1`, the INHIBITION was 34.25%. Next, `O=S1(=O)COCCN1Cc1ccc(Cl)c(F)c1`: 51.45%; `CC(=O)N1CC[C@H](c2nnc(Cc3c[nH]c4ccccc34)o2)C1`: 26.01%; `Cc1cc(N2CCC(O)(CN(C)C(=O)CCCN)C2)c2cnccc2n1` (stereo not drawn): -14.93%. As to `O=S(=O)(NC1CCCN(c2ncccn2)C1)N1CCCCCC1` (stereo not drawn), the INHIBITION is listed as -56.93%. As for `O=C(Nc1ccc(F)c(Br)c1)N1CCCC1`, the figure is -5.87%; as for `Cc1cc(NC(=O)NCC(O)c2ccc(F)c(F)c2)n(C)n1` (stereo not drawn), -12.19%; as for `Cc1nn(C)c(C)c1CN(C)S(=O)(=O)c1c(C)n[nH]c1C`, 16.49%. As for `Cn1cc(CC(CNC(=O)Nc2cccc(Cl)c2)C(N)=O)cn1` (stereo not drawn), the figure is 31.78%. As to `Cc1ccc(CN2CC[C@@H](O)[C@@H]2Cc2ccccc2)o1`, the INHIBITION was found to be 14.65%. As to `Cc1cc(C(F)(F)F)nc(CNC(=O)CCC2CCCCN2C)n1` (stereo not drawn), the INHIBITION stood at 54.77%. As for `Cc1cn2nc(N3CCCC3C(=O)N3CCOCC3)sc2n1` (stereo not drawn), the figure is -11.41%. Turning to `c1ccc(OC2COC3(CCN(Cc4ccccn4)CC3)C2)cc1` (stereo not drawn), the INHIBITION is reported as 62.15%.

In the case of `Cc1cnn(C2CCCN(C(=O)c3ccc4c(c3)CCC4)C2)c1` (stereo not drawn), the INHIBITION was determined as 56.02%. As for `NC(=O)N1CCC2(CCN(C(=O)c3cccnc3)CC2)C1`, the figure is -14.06%; as for `O=S(=O)(NCCn1ccc(-c2cccs2)n1)C1CC1`, -49.59%; as for `Cc1oncc1C(=O)NCc1cc(=O)n2c(n1)CN(C(C)C)CCC2`, 4.42%. `CC[C@@H](CO)Nc1nccc(-c2c[nH]c3cc(C(=O)OC)ccc23)n1`: the INHIBITION was determined as 17.01%. Next, `Cc1nnc(CN2CCCC2c2ccc(C(C)(C)C)cc2)o1` (stereo not drawn): 29.19%; `O=C(NCC1(c2cccs2)CCCCC1)N1CCOC(CO)C1` (stereo not drawn): -46.5%; `COCC(O)CN1CCC(NC(=O)c2cscc2C)CC1` (stereo not drawn): 50.93%.

For the compound `CC(O)(CNC(=O)c1c(F)cccc1Cl)C1CC1` (stereo not drawn), the INHIBITION worked out at -21.74%. Take `COc1cc2c(cc1CN1CCc3sccc3C1C)OCO2` (stereo not drawn): the INHIBITION is reported as 59.65%. Take `Cc1cnc(C(=O)N2CCc3c(nc(-c4ccncc4)[nH]c3=O)C2)cn1`: the INHIBITION turned out to be 10.63%. Take `CC(C)c1nc(C2CCCN2c2cnc3cc(F)c(F)cc3n2)no1` (stereo not drawn): the INHIBITION amounted to 55.43%. In the case of `CCOCCN1CCn2c(C)nnc2C1`, the INHIBITION was 58.53%. Consider `Cc1ccc(OCC2CCCN(C(=O)Cn3ccccc3=O)C2)cc1` (stereo not drawn), for which the INHIBITION worked out at 45.14%.

Regarding `Cc1nc(C)n(C2CCCN(C(=O)CCCOc3ccccc3)C2)n1` (stereo not drawn), the INHIBITION is -17.71%. Next, `CCS(=O)(=O)N1C[C@H]2CC[C@](O)(c3ccc(C)cc3)[C@H]2C1`: 38.23%; `COCCNc1ccc(CC2CCCN(Cc3c[nH]cn3)C2)nn1` (stereo not drawn): -35.23%; `Cc1ccc(C(=O)N2C[C@@H](NS(C)(=O)=O)[C@H](C(C)C)C2)cc1O`: 51.72%.
